HCMV inh: inhibitors of human cytomegalovirus; HFF cells, HCMV-luciferase reporter, 72 h; stronger effect = lower value; activity change, negative = inhibition, % at 57.5 µM; actives 4.5% (n = 410,000); AID 1259415; in the data active = activity change below about -60%; inconclusive = no clear call, values can overlap the other calls; inactive = above about -39%
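Two-dose cell screen: HFF monolayers treated with compounds and infected with luciferase-expressing HCMV at 1 PFU/cell, 72 h at 37C, then lysed for luciferase measurement.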
Lassa entry inh: Lassa virus entry inhibition; actives 1.2% (n = 300,000); Lassa virus pseudotype entry inhibition, cell reporter; Potency, µM (doses to about 37.9 µM), inactives show top-dose activity change, negative = inhibition, actives largely listed as inhibitors; calls by dose curve; tested in HEK293 cells; note: potency is the fitted concentration of half-maximal effect; nearly all actives have a fitted effect of over 50% in size
HCV inhibitor: HCV inhibition; actives 3.4% (n = 340,000); Potency, µM (titrated, usually from 41.8 µM), without a hit: at the highest dose activity change, negative = inhibition, actives largely listed as inhibitors; AID 651820; Huh7.5.1 HCVcc-Cre infection, luciferase reporter, 44 h; active = well fitted inhibition curve with a large enough effect; inconclusive = small, poorly fitted or top-dose-only effect, or another doubt; inactive = no such curve, though single readings can be large or run the other way; note: potency is the fitted concentration of half-maximal effect
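After 44 h co-culture of compound, cells and HCVcc-Cre (~0.5 moi), substrate is added for 15 min at room temperature and luciferase measured over 15 sec. Cells were seeded at 1,000/well and pre-cultured 4 h.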
Marburg entry inh: blocks Marburg virus binding to or entry into cells; Potency, µM (top dose mostly 37.8 µM), for inactives: top-dose activity change, negative = inhibition, actives largely listed as inhibitors; Marburg virus pseudotyped entry inhibition, cell reporter; AID 540276; actives 1.8% (n = 300,000); calls by dose curve; tested in HEK293 cells; note: potency is the fitted concentration of half-maximal effect
FMDV antiviral: antivirals against foot and mouth disease virus; FMDV antiviral cell-based qHTS; Potency, µM (doses to about 57.9 µM), for inactives: at the highest dose activity change, negative = inhibition, most hits filed as inhibitors; actives 1.2% (n = 410,000); AID 1159524; calls by dose curve; tested in HEK293T cells; note: read-out not given here; potency is the fitted concentration of half-maximal effect; nearly all actives have a fitted effect of over 45% in size
* marks the source's active call; other numbers are inactive results; ? = inconclusive; · = not tested or not shown; ! = not confirmed by another sample; [ ] = remark or other dose. Only some compounds are listed: those with a hit (about 7.9% of all), similar ones and a draw of the others. % is set by controls: 0 for no effect and ±100 for the full control effect.

SMILES | HCMV inh | Lassa entry inh | HCV inhibitor | Marburg entry inh | FMDV antiviral
CNCCC(Oc1ccccc1C)c1ccccc1 (centres undefined) | · | ? | · | 14µM* | ·
Cn1c(NCc2ccccc2)nc2cc(-c3ccccc3)sc2c1=O | -4 | · | · | · | 11%
O=C(COc1ccccc1Cl)Nc1ccc(CN2CCOCC2)cc1 | -12 | · | 13µM* | · | 0%
CN(C)c1cccc(CNc2nccc3[nH]c(-c4cccc(F)c4)nc23)c1 | -16 | · | · | · | ·
Cc1c(CCOC(=O)C23CC4CC(CC(C4)C2)C3)sc[n+]1Cc1ccccc1 | -12 | 2% | -5% | 2% | -9%
CCCCc1c(-c2ccccc2OC)ncn1Cc1ccc(Cl)cc1 | -30 | · | · | · | ?
COc1ccc(-n2c(-c3ccccc3Br)nc3ccccc3c2=O)cc1 | -63* | -20%[46.1 µM] | -16% | -3%[46.1 µM] | -5%
CCN(CC)S(=O)(=O)c1cccc(S(=O)(=O)N2CCCCC2)c1 | 0 | 7% | 7% | 5% | ·
CCC(C)(C)c1ccc(OCCCC[n+]2ccccc2)c(C(C)(C)CC)c1 | -98* | · | ? | · | 32µM*
COC(=O)[C@@H]1[C@@H](CO)[C@@H]2Cn3c(ccc(Br)c3=O)[C@H]1N2S(=O)(=O)c1ccccc1F | -6 | · | · | · | ·
COc1ccc(-c2csc(Nc3cc(C)ccn3)n2)cc1OC | -11 | -19% | 10µM* | ? | -55%
NC(N)=N/N=C/c1c(Cl)cccc1Cl | -73*! | ? | -25% | 11µM* | -18%
CSc1ncc(C(=O)Nc2c(C)cccc2C)c(-c2ccccc2)n1 | 7 | 13%[46.1 µM] | · | · | -22%
CCn1ncc(Br)c1C(=O)Nc1cccc(F)c1 | 24 | -4%[46.1 µM] | 2% | 2%[46.1 µM] | -27%
COc1cc(OC)c(OC)cc1/C=C1\CCC/C(=C\c2cc(OC)c(OC)cc2OC)C1=O | -90* | ? | -27% | ? | ?
Cc1ccc(NC(=O)C(Cc2ccccc2)n2cccc2)cc1C (centres undefined) | ? | · | · | -25%[46.1 µM] | -9%
CC(=O)c1ccc(-c2ccc(C(=O)N(C)Cc3nc4ccccc4c(=O)[nH]3)o2)cc1 | -30 | · | 7.1µM* | · | 22µM*
CCN(CC(=O)Nc1ccc(NC(C)=O)cc1)C(=O)CSC(c1ccccc1)c1ccccc1 | ? | · | 10µM* | · | -16%
COc1cc2c(c(OC)c1OC)-c1c(cc(OC)c(OC)c1OC)C[C@H](C)[C@H](C)C2 | -63* | · | 21%[8.37 µM] | · | -17%
CC(C)(C)c1cc(C(=O)NN)n(Cc2ccc(F)cc2)n1 | 6 | · | ? | · | 5%
Cc1ccc(C(=O)CSc2nc3cc(S(=O)(=O)N4CCOCC4)ccc3o2)cc1 | -18 | -19% | ? | -17% | -15%
COc1ccc(C(=O)NCc2c(C)nn(Cc3ccccc3)c2C)cc1S(=O)(=O)N1CCOCC1 | -101* | · | ? | · | -14%
Cc1c(P(=S)(c2ccccc2)c2ccccc2)[n+]2ccccc2n1C | -64* | · | ? | · | -18%
O=C1C(Nc2ccccc2)=C(N2CCCCC2)C(=O)c2ccccc21 | -69* | -17% | 10µM* | ? | -3%
O=c1n(Cc2ccc([N+](=O)[O-])cc2)c2ccccc2c2nc(-c3ccccc3)nn12 | 68 | 22%[46.1 µM] | · | · | 2%
SMILES | HCMV inh | Lassa entry inh | HCV inhibitor | Marburg entry inh | FMDV antiviral
CCOC(=O)c1ccc(NC(=O)Cn2ncc(Cl)c(Cl)c2=O)cc1 | -100* | ? | ? | 3.2µM* | 40µM*
Cc1cccc(N=c2oc3cc(O)ccc3cc2C(N)=O)c1 | -61* | -12% | ? | ? | 4%
CCOc1ccc(OCCCCn2ccnc2)cc1 | -61* | 7% | -7% | 16% | -8%
COc1ccc([C@H]2/C(=C(\O)c3ccccc3)C(=O)C(=O)N2c2ncccn2)cc1OC | · | · | · | 1% | ·
FC(F)Oc1ccc(COc2ccc3c(-c4ccccn4)noc3n2)cc1 | 12 | · | · | · | ·
O=C(COC(=O)/C=C/C(=O)OCC(=O)NC12CC3CC(CC(C3)C1)C2)NC12CC3CC(CC(C3)C1)C2 | -10 | -21% | 5% | 8.9µM* | ?
Cc1cccc(OCCCCCn2ccnc2)c1C | -81* | ? | ? | ? | -16%
Nc1nccc(-c2cc(-c3ccc(Cl)cc3Cl)no2)n1 | 18 | ? | -3% | 14µM* | 23%
COCCn1c(=S)[nH]c2sc3c(c2c1=O)CCC(C)C3 (centres undefined) | -1 | -20% | -3% | 15%[46.1 µM] | -17%
C[C@]1(c2cnc(Nc3ccccc3)s2)CCC(=O)O1 | · | · | · | -10%[46.1 µM] | ·
O=c1ccn(Cc2ccccc2)cc1 | -2 | · | 34% | · | -20%
CCOc1ccccc1C(=O)Nc1ccc(S(=O)(=O)Nc2onc(C)c2C)cc1 | 2 | 2%[46.1 µM] | · | · | 18%
COc1ccc(NC(=O)c2c(NCc3ccc(OC)c(OC)c3OC)sc3c2CCC3)c(OC)c1 | -1 | 6%[46.1 µM] | · | · | ?
COC(=O)c1ccc(Cn2cc(/C=C\[N+](=O)[O-])c3ccccc32)o1 | -16 | ? | 9% | ? | 40µM*
COc1ccc(OC)c(NC(=O)CSc2nccn2-c2cc(C)cc(C)c2)c1 | -6 | ? | · | · | 0%
Cc1cccc(N2CCN(S(=O)(=O)c3cc(-c4cc(C)no4)ccc3C)CC2C)c1 (centres undefined) | ? | · | 4µM* | · | 0%
Cc1cc(=O)oc2c1ccc1oc(/C(=N/O)c3ccccc3)c(C)c12 | 14 | ? | 6.3µM* | ? | ?
CCOC(=O)c1ccc(NC(=O)Cn2nc(C)c3ccccc3c2=O)cc1 | 21 | · | -21% | · | -6%
CCOC(=O)C1Nc2ccc(C(F)(F)F)cc2C2c3ccccc3CC12 (centres undefined) | 64 | · | ? | · | 28µM*
Cc1cccn2c(=O)c3cc(C(=O)NCCN4CCOCC4)c(=N)n(CCCN4CCOCC4)c3nc12 | -2 | ? | ? | 7.9µM* | -2%
O=C(/C=C/c1ccc(O)cc1)c1ccc(NC2=C(N3CCCCC3)C(=O)c3ccccc3C2=O)cc1 | -99* | ? | 10µM* | ? | ?
CSc1ccc(-c2cc(=O)c3ccccc3o2)cc1 | -72* | 26% | ? | ? | 21%
O=C(CCc1c[nH]c2ccccc12)N/N=C/c1ccc2c(c1)OCO2 | -14 | ? | 13µM* | ? | 30%
Cc1nnc(-c2ccc(N3CCOCC3)c([N+](=O)[O-])c2)o1 | · | · | -7% | · | 19%
O=C(Nc1cccc([N+](=O)[O-])c1)c1ccc([N+](=O)[O-])o1 | -87* | · | · | · | ?
